Data published in PubChem BioAssay (NCATS).
Results filed as inconclusive are left out. Active and inactive are the calls of the source. Unless noted, the call rests on the fitted dose curve; in most records, active means well fitted curve in the direction sought with a large enough effect; inconclusive means small, poorly fitted or top-dose-only effect, or another doubt; inactive means no such curve, though single readings can be large; an effect the other way counts as inactive or inconclusive.

What was measured:
[1] = target: Flap endonuclease 1 (Homo sapiens) (UniProt P39748); test: qHTS Validation Assay for the Inhibitors of Human Flap endonuclease 1 (FEN1) (AID 488816); further: potency means the concentration at half of the fitted maximal effect
Procedure, shortened: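 Steps: add FEN1 (10 nM reagent) or buffer only; pin compounds; hold 15 min at room temperature; start with substrate, 50 nM final; read at 0 and 15 min; correct, normalize and fit a four-parameter Hill curve.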

[2] = target: Chromobox protein homolog 1 (Homo sapiens) (UniProt P83916); test: qHTS Validation Assay for Inhibitors of HP1-beta Chromodomain Interactions with Methylated Histone Tails (AID 488953); further: nearly all actives have a fitted effect of over 50% in size; further: potency means the concentration at half of the fitted maximal effect
Procedure, shortened: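 Compounds pinned into a preassembled complex of HP1-beta and trimethyl-K9 histone H3(1-18) biotin peptide (50 nM each; PBS pH 7.4, 0.01% Tween-20). After 30 min, bead-based AlphaScreen detection followed.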

[3] = target: Methanococcus maripaludis chaperonin (MmCpn) (UniProt Q6LX38); test: High-Throughput Screening for Modulators of Cytosolic Chaperonin Activity: MmCpn Primary Screen (AID 488978); further: 0% is about no effect
Procedure, shortened: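 HTRF readout (320 nm excitation, 590/665 nm emission) of ADP generated by 50 nM MmCpn hydrolysing 30 uM ATP during 10 min at 37C; compound preincubated 5 min RT.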

[4] = target: D(1A) dopamine receptor (Homo sapiens) (UniProt P21728); test: HTS Assay for Allosteric Agonists of the Human D1 Dopamine Receptor: Primary Screen for Agonists (AID 488981); further: 0% is about no effect
Procedure, shortened: (§1)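 Tetracycline-induced HEK293 T-REx cells force-coupled to calcium signalling were incubated overnight at 30 C and dye-loaded at room temperature. Calcium flux over 180 s after compound addition flagged agonists; a further 180 s read after EC20 dopamine flagged potentiators.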

[5] = target: D(1A) dopamine receptor (Homo sapiens) (UniProt P21728); test: HTS Assay for Allosteric Agonists of the Human D1 Dopamine Receptor: Primary Screen for Antagonists (AID 488983);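 further: calcium flux response to an EC80 dopamine challenge measured with no-wash dye; nearly all actives have a fitted effect of over 65% in size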; further: potency means the concentration at half of the fitted maximal effect
Procedure, shortened: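 In this primary screen, compounds are applied to calcium-dye-loaded HEK293 T-REx cells with force-coupled D1 expression induced overnight at 30 C. An EC80 of dopamine follows the 180 s compound phase, and calcium is monitored for a further 180 s.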

[6] = Validation screen for small molecules that induce genotoxicity in human embryonic kidney (HEK293T) cells expressing luciferase-tagged ELG1 (AID 493106); further: 0% is about no effect
Procedure, shortened: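 In this validation screen, increased ELG1-luciferase signal flags compounds causing genetic stress. HEK293T reporter cells are treated 16 hr (37 °C, 5% CO2), developed with ONE-Glo for 30 min at room temperature, and imaged on a CCD-based reader.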

[7] = Nrf2 qHTS screen for inhibitors: Validation (AID 493153; active means well fitted inhibition curve with a large enough effect in the main read-out, with a control signal flat, not every such curve was filed as active); conditions: Potency: luciferase luminescence; viability change: measured here: cytotoxicity max response
Procedure, shortened: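 In this counterscreened reporter format, each well gives two signals: CellTiter-Fluor fluorescence for cytotoxicity and ARE-luciferase luminescence for Nrf2 function. A549 ARE_Fluc cells in 5% FBS OPTI-MEM were exposed to compound titrations for 18-24 h.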

[8] = qHTS for Inhibitors of Cell Surface uPA Generation: Validation Assay (AID 493164);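 further: RAW 264.7 macrophage cells exposed to compound for 18 h; 0% is about no effect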
Procedure, shortened: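 Compounds are titrated over seven points (2.45 nM–38.3 uM final) onto pre-plated RAW 264.7 cells and incubated for 18 h. Retained intracellular ATP, measured with ATP-Lite, indicates blocked lethal factor entry.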

[9] = target: Peptidyl-prolyl cis-trans isomerase NIMA-interacting 1 (Homo sapiens) (UniProt Q13526); test: qHTS Validation Assay to Find Inhibitors of Pin1 (AID 504536; active means well fitted inhibition curve with a large enough effect in the polarisation, with a control signal flat, not every such curve was filed as active; the % refers to the polarisation;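 further: 0% = full Pin1 enzyme wells and -100% = no-enzyme wells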)
Procedure, shortened: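 Fluorescence polarization competition: compounds (titration) displace HiFluor-488-labeled Pin1-1b peptide from Pin1 (0.3 uM final) in pH 7.5 HEPES buffer with DTT, 10 min at room temperature; %Activity normalized to no-enzyme wells, curves fitted.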

[10] = target: Phosphoglycerate kinase, glycosomal (Trypanosoma brucei brucei) (UniProt P07378); test: qHTS Validation Assay to Find Inhibitors of Phosphoglycerate Kinase (AID 504547);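 further: control wells lack PGK and mark full inhibition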
Procedure, shortened: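 In TEA buffer (100mM, pH 7.6) containing 5mM MgCl2 and 0.01% Tween-20, the GAPDH-coupled PGK reaction proceeded for 60 minutes at room temperature before a single luminescence reading using Kinase-Glo Plus.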

[11] = target: M-phase phosphoprotein 8 (Homo sapiens) (UniProt Q99549); test: qHTS Validation Assay for Inhibitors for MPP8 Chromodomain Interactions with Methylated Histone Tails (AID 488949); further: nearly all actives have a fitted effect of over 55% in size; further: potency means the concentration at half of the fitted maximal effect
Procedure, shortened: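 Chemiluminescent proximity assay: histidine-tag capture via nickel acceptor beads, biotin peptide via streptavidin donor beads. Protein and peptide each at 50 nM, pH 7.4, with 30 min incubations at room temperature for complex formation, compound exposure and bead binding.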

[12] = target: Transient receptor potential cation channel subfamily V member 1 (Homo sapiens) (UniProt Q8NER1); test: HTS Assay for Compounds that Act as Enhancers of the Vanilloid Receptor 1 (AID 488979); further: 0% is about no effect
Procedure, shortened: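 TRPV1-expressing cells loaded with Fluo-8 calcium dye; compounds added and calcium influx read kinetically for 3 min (agonist phase), then capsaicin at EC20 added and read 2 min more for enhancement. Fluorescence ex 480/em 520 nm.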

[13] = target: Thyrotropin-releasing hormone receptor (Homo sapiens) (UniProt P34981); test: qHTS for Small Molecule Agonists and Allosteric Enhancers of Human TRH Receptor: Validation Screen for Agonists (AID 493127;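 active means calcium activation more than 3 SD above the typical response in the agonist read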;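 further: intracellular calcium rise by fluo-8 fluorescence before TRH EC20 addition; 0% is about no effect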); conditions: TRH receptor agonist cell assay; at 2 µM; stronger effect = higher value
Procedure, shortened: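 Kinetic fluorescence assay of agonist-induced calcium release: overnight-plated TRHR cells, room-temperature fluo-8 loading, baseline then compound addition with per-second reads.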

[14] = target: Galactokinase (Homo sapiens) (UniProt P51570); test: qHTS Validation Assay for Inhibitors of Human Galactokinase (GALK) (AID 493189); further: 0% is about no effect
Procedure, shortened: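 Enzyme activity is inferred from ATP consumption: human GALK phosphorylates galactose (100 uM) using 35 uM ATP for 1 h at room temperature, and luciferase-based Kinase-Glo Plus reports unconsumed ATP.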

[15] = Validation screen for small molecules that induce DNA re-replication in SW480 colon adenocarcinoma cells (AID 504364); further: 0% is about no effect
Procedure, shortened: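 Hoechst-stained SW480 nuclei, imaged at 405 nm excitation after 48 hr compound exposure, were counted for elevated DNA content as the re-replication signal.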

[16] = target: Thyrotropin receptor (Homo sapiens) (UniProt P16473); test: qHTS Assay for Antagonists of the Thyroid Stimulating Hormone Receptor (AID 488980); further: series mostly up to about 58 µM; 0% is about no effect
Procedure, shortened: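 Inhibition of TSH-stimulated cAMP accumulation was quantified by homogeneous time-resolved FRET in TSHR-transfected HEK293 cells. Agonist: TSH, 4 nM final (EC80).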

[17] = target: D(1A) dopamine receptor (Homo sapiens) (UniProt P21728); test: HTS Assay for Allosteric Agonists of the Human D1 Dopamine Receptor: Primary Screen for Potentiators (AID 488982); further: 0% is about no effect
Procedure, shortened: as §1

[18] = target: ATP-dependent 6-phosphofructokinase (Trypanosoma brucei brucei) (UniProt O15648); test: qHTS Assay to Find Inhibitors of T. brucei phosphofructokinase: hit validation (AID 492961);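 further: luminescence reports ADP formed as PFK phosphorylates fructose-6-phosphate with ATP; series mostly up to about 51 µM; on the % scale 0 is the no-effect control and ±100 the full control effect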
Procedure, shortened: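 Percent activity derived from corrected luminescence, normalized between 0x and 1x enzyme controls, then fitted to concentration-response curves. Conditions: 1.25 nM PFK, 0.1 mM ATP, 0.5 mM F6P, 45 min RT.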

[19] = target: ATPase family AAA domain-containing protein 5 (Homo sapiens) (UniProt Q96QE3); test: Validation screen for small molecules that inhibit ELG1-dependent DNA repair in human embryonic kidney (HEK293T) cells expressing luciferase-tagged ELG1 (AID 493107);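 further: cells co-treated with the DNA-damaging agent 5-fluorouridine alongside compound; series mostly up to about 46 µM; on the % scale 0 is the no-effect control and ±100 the full control effect; inhibitors lower the ELG1-luciferase luminescence signal; nearly all actives have a fitted effect of over 70% in size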
Procedure, shortened: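 Compounds reducing 5-fluorouridine-driven ELG1-luciferase signal in HEK293T cells were scored; exposure lasted 16 hr at 37 °C with luminescence detected via ONE-Glo.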

Sequence of Peptidyl-prolyl cis-trans isomerase NIMA-interacting 1 (Homo sapiens) (Q13526 whole entry, looked up): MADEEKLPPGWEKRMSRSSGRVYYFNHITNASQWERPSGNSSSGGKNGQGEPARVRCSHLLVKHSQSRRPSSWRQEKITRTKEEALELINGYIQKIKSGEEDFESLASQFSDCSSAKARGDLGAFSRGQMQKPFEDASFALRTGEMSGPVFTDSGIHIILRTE
Sequence of Chromobox protein homolog 1 (Homo sapiens) (P83916 whole entry, looked up): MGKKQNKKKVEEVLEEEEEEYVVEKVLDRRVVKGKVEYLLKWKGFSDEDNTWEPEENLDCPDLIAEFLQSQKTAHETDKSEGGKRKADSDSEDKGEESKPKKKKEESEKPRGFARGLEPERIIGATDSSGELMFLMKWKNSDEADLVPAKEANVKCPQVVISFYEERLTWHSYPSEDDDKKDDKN
Sequence of Thyrotropin-releasing hormone receptor (Homo sapiens) (P34981 whole entry, looked up): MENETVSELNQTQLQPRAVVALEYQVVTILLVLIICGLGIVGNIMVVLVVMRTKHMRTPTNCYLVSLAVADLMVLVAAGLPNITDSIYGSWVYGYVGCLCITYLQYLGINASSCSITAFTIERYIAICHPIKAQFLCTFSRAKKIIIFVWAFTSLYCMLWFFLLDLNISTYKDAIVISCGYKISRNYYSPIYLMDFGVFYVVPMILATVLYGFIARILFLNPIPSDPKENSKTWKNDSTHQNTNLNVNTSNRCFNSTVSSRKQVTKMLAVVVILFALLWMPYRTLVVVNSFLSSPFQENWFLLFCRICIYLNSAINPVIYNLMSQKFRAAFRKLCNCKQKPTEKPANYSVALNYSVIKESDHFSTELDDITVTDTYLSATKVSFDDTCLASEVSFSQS
Sequence of Galactokinase (Homo sapiens) (P51570 whole entry, looked up): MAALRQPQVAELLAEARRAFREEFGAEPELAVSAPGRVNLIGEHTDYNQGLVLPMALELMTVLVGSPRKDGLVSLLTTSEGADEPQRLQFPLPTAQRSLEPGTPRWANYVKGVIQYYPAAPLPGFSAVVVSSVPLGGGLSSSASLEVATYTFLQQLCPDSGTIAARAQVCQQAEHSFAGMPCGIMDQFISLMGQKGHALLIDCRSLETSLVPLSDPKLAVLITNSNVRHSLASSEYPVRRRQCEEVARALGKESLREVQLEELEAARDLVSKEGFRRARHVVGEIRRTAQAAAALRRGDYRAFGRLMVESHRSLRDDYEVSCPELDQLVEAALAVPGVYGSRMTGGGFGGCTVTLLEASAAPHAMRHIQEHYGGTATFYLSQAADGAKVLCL
Sequence of M-phase phosphoprotein 8 (Homo sapiens) (Q99549 whole entry, looked up): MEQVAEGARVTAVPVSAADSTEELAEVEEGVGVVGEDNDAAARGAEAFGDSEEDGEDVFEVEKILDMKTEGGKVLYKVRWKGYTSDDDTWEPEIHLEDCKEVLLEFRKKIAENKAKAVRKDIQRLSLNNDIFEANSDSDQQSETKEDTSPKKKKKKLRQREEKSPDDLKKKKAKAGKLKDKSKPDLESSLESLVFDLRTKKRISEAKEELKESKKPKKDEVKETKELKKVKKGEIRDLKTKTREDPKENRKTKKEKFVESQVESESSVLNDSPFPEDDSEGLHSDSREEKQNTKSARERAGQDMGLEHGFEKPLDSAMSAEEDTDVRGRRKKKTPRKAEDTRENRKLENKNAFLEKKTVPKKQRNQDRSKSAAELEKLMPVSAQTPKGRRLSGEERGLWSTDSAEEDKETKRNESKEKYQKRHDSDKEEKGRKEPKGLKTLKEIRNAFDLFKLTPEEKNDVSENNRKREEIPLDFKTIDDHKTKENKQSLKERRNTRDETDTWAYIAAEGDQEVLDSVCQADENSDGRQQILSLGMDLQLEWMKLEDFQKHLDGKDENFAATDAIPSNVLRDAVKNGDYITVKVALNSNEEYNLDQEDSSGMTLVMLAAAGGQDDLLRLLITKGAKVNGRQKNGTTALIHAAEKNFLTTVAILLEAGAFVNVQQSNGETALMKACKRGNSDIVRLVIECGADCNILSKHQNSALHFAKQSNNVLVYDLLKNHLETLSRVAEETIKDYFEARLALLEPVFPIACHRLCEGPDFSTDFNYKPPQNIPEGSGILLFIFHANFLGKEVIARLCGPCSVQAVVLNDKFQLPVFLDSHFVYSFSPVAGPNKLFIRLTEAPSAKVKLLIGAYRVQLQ
Sequence of Phosphoglycerate kinase, glycosomal (Trypanosoma brucei brucei) (P07378 whole entry, looked up): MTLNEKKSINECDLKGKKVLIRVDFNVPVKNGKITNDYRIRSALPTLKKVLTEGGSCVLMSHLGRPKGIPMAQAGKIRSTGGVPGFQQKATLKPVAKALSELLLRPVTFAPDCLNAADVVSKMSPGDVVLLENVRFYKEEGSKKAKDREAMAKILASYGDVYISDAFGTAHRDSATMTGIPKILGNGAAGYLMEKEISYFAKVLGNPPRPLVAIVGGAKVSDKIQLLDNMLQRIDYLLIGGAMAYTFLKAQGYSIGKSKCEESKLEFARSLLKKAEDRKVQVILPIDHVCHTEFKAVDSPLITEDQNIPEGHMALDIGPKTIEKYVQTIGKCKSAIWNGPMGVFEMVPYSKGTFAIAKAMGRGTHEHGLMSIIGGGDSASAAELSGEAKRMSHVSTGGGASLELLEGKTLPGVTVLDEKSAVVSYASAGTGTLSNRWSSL
Sequence of Transient receptor potential cation channel subfamily V member 1 (Homo sapiens) (Q8NER1 whole entry, looked up): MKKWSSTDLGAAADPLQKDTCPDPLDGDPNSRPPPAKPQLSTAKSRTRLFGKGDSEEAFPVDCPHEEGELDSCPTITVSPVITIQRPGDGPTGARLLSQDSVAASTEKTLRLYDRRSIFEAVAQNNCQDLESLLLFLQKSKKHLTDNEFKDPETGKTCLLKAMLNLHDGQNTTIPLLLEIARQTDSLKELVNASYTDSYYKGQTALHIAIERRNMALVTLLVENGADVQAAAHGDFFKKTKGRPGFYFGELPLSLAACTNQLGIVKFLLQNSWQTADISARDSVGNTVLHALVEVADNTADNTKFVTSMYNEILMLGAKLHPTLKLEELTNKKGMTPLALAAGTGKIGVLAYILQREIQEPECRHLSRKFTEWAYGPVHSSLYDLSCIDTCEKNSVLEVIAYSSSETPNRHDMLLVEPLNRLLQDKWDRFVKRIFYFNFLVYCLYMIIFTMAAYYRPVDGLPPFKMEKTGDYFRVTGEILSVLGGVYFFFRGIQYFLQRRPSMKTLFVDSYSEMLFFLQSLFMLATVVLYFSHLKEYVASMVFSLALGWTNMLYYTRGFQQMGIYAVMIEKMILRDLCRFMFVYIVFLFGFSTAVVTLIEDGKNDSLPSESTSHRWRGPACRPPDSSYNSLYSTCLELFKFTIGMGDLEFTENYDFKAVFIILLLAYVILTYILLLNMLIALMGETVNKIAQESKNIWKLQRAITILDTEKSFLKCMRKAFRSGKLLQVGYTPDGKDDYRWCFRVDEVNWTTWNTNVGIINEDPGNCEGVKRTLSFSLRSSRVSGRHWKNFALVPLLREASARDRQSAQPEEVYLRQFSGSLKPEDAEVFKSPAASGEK
Sequence of Flap endonuclease 1 (Homo sapiens) (P39748 whole entry, looked up): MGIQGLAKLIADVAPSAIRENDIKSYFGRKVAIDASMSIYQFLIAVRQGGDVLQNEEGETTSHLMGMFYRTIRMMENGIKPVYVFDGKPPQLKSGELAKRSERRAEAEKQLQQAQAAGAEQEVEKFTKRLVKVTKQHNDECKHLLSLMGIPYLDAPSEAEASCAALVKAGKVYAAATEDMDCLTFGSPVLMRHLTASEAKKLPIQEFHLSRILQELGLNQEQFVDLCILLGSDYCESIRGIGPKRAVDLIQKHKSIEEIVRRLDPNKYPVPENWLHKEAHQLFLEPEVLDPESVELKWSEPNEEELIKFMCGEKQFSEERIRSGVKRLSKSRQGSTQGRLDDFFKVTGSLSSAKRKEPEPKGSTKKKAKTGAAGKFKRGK
Sequence of Methanococcus maripaludis chaperonin (MmCpn) (Q6LX38 1-543): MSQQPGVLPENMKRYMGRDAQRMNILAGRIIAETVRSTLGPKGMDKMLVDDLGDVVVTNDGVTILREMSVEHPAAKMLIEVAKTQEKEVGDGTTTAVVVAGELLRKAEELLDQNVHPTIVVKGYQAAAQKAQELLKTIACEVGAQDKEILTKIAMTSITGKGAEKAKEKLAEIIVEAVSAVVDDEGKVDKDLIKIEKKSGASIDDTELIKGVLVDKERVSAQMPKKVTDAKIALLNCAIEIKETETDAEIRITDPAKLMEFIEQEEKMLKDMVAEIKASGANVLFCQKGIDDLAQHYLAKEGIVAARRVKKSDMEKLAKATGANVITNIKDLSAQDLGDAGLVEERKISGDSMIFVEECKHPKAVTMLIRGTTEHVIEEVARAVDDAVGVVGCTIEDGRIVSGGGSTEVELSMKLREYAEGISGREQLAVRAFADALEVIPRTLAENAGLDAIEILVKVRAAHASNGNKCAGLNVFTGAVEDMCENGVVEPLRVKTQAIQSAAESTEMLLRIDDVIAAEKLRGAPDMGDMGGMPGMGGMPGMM
Sequence of Thyrotropin receptor (Homo sapiens) (P16473 whole entry, looked up): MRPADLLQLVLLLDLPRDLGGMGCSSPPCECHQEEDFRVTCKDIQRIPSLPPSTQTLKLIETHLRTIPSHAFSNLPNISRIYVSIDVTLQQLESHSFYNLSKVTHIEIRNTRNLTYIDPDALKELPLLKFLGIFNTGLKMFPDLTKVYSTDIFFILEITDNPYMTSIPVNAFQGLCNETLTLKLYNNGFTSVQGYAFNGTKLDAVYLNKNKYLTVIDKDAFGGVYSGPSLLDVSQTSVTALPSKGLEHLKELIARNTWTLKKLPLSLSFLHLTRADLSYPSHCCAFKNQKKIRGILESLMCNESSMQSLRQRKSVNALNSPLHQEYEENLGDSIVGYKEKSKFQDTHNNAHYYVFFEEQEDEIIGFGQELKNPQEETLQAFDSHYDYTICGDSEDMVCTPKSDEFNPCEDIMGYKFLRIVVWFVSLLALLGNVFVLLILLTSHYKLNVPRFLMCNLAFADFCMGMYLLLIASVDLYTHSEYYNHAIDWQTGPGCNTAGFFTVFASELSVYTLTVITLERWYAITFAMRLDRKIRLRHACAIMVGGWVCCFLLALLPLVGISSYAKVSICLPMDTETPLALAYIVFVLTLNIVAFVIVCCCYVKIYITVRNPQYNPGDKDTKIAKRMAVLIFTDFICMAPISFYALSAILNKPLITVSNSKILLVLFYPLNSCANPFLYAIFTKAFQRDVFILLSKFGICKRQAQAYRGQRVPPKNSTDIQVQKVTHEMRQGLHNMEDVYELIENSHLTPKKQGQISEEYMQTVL

CN1CCc2cc(O)cc3c2[C@H]1Cc1ccc(O)c(O)c1-3
-1.2%: viability change [7]
active: Potency [1] 3.77 µM | Potency [2] 1.34 µM | Potency [5] 3.16 µM
inactive: outcome [3] | Potency [4] | Potency [6] | Potency [7] | outcome [8] | Potency [9] | Potency [10]

COc1ccc2[nH]c3c(c2c1)CCNC3
inactive: Potency [1] | Potency [11] | outcome [3] | outcome [12] | Potency [4] | Potency [5] | Potency [6] | activation [13] 1.56% | outcome [14] | Potency [15] | Potency [9] | Potency [10]

O=C1CC[C@@]2(O)C3Cc4ccc(O)c5c4C2(CCN3CC2CC2)[C@H]1O5 (stereo not given in full)
-12.7%: viability change [7]
inactive: Potency [11] | Potency [2] | outcome [3] | outcome [12] | outcome [16] | Potency [4] | Potency [17] | Potency [5] | Potency [18] | activation [13] 1.31% | Potency [7] | outcome [14] | Potency [15] | Potency [9] | Potency [10]

CC(C)(C)c1o[nH]c(=O)c1CC(N)C(=O)O (stereo not given)
inactive: Potency [11] | Potency [2] | outcome [3] | outcome [12] | outcome [16] | Potency [4] | Potency [5] | Potency [6] | Potency [19] | activation [13] 0.625% | Potency [7] | outcome [8] | outcome [14] | Potency [15] | Potency [9] | Potency [10]
8%: viability change [7]

CN(N=O)c1cc(O)ccc1O
active: Potency [11] 8.91 µM | Potency [2] 50.1 µM
inactive: outcome [3] | outcome [12] | Potency [4] | Potency [17] | Potency [5] | Potency [6] | Potency [19] | activation [13] -2.69% | outcome [8] | outcome [14] | Potency [15] | Potency [9]

CCCN(CCC)[C@@H]1CCc2cccc(O)c2C1
inactive: Potency [1] | Potency [11] | outcome [3] | outcome [12] | outcome [16] | Potency [4] | Potency [5] | Potency [6] | Potency [19] | activation [13] 0.5% | Potency [7] | outcome [8] | outcome [14] | Potency [15] | Potency [9] | Potency [10]
-3.45%: viability change [7]

CCNC(=O)[C@H]1O[C@@H](n2cnc3c(N)ncnc32)[C@H](O)[C@@H]1O
inactive: Potency [1] | Potency [11] | outcome [3] | Potency [4] | Potency [17] | Potency [5] | Potency [9] | Potency [10]

CC(N)Cc1c[nH]c2ccc(OCc3cccs3)cc12 (stereo not given)
-4.81%: viability change [7]
inactive: Potency [1] | Potency [11] | outcome [3] | outcome [16] | Potency [17] | Potency [5] | Potency [6] | Potency [19] | activation [13] 3.5% | Potency [7] | outcome [8] | outcome [14] | Potency [15] | Potency [10]
